In all, about 350,000 compounds went through this assay and about 6,000 (1.7%) were called active. About 5% were inconclusive and are not listed. Cut-off read from the data, not from the text of the source: active = CPE inhibition above about 20% (passing the limit was not always enough); inconclusive = no clear call, values can overlap the other calls; tested in BHK-21 cells. Only a selection was taken, and actives are over-represented in it overall.

Data on 72 compounds can be found in PubChem BioAssay AID651640 (Broad Institute, 2012).

This experiment in a line: inhibitors of DENV2 cytopathic effect, primary screen, cell-based, plate reader, single concentration (AID 651640).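 Note: 0% = median of neutral control wells and 100% = median of positive control wells.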 Conditions: DENV2-infected cells, cytopathic effect rescue, at 9.99 µM, active compounds read high.
As to `N#C[C@@H]1[C@H](c2ccc(C#Cc3cccc(F)c3)cc2)[C@@H](CO)N1C(=O)C1CCCC1`, the CPE inhibition was 3.79% (inactive).

Turning to `Cc1cccc(C)c1OCCN1CCOCC1`, the CPE inhibition is 5.93% (inactive). The figure for `O=C(OCC(=O)N1CCOCC1)c1ccc(N2CCOCC2)c([N+](=O)[O-])c1` is 2.84% (inactive); for `O=S(=O)(c1ccccc1)N1CC[C@@H]2[C@@H](CO)Nc3ccc(-c4ccccc4F)cc3[C@@H]21` it is 16.3% (inactive). The figure for `COc1ccc(-c2cn[nH]c2-c2ccc(OC)cc2)cc1` is 4.92% (inactive); for `Cc1noc(C)c1NC(=O)Nc1ccc2c(c1)C(=O)N([C@@H](C)CO)C[C@H](C)[C@H](CN(C)Cc1ccc(C(=O)O)cc1)OCCCC[C@@H](C)O2` it is -4.14% (inactive). In the case of `COc1ccc2c3c([nH]c2c1)[C@@H](CO)N(Cc1cc(F)ccc1F)CC31CN(C(=O)C2CCC2)C1`, the CPE inhibition was -7.65% (inactive). The figure for `C[C@]1(C(=O)NCCc2c[nH]c3ccccc23)C=C[C@@H](Cc2ccccc2)N1C(=O)c1ccccc1` is 40.2% (active); for `Cc1noc(C)c1NC(=O)N(C)C[C@@H]1Oc2ccc(NC(=O)Nc3ccc4c(c3)OCO4)cc2CC(=O)N([C@H](C)CO)C[C@H]1C` it is 9.34% (inactive). The figure for `O=C(c1ccc2c(c1)OCO2)N1CC(=O)N2[C@H](C1)[C@@H](c1ccc(C#Cc3ccccc3)cc1)[C@@H]2CO` is 11.6% (inactive); for `O=C(C[C@H]1C[C@@H]2c3cc(NC(=O)CC4CC4)ccc3O[C@@H]2[C@@H](CO)O1)NCc1cc(F)ccc1F` it is -1.05% (inactive).

In the case of `O=C(C[C@@H]1C[C@@H]2c3cc(NC(=O)CC4CC4)ccc3O[C@@H]2[C@@H](CO)O1)NCCN1CCCCC1`, the CPE inhibition is 1.09% (inactive). The figure for `O=C(C[C@H]1CC[C@H]2[C@@H](COC[C@H](O)CN2Cc2nccs2)O1)NCc1ccc(Oc2ccccc2)cc1` is 3.47% (inactive). The figure for `C[C@H](CO)N1C[C@H](C)[C@@H](CN(C)Cc2ccccn2)Oc2ncc(C3=CCCC3)cc2C1=O` is 49.6% (active); for `COCC(=O)N(C)C[C@@H]1Oc2ncc(C#C[C@H](C)O)cc2C(=O)N([C@@H](C)CO)C[C@@H]1C` it is -2.59% (inactive). The same measure for `COc1ccc(CN(C)C[C@H]2OCCCC[C@H](C)Oc3ccc(NC(=O)c4ccccc4)cc3C(=O)N([C@@H](C)CO)C[C@@H]2C)cc1`: 10.3% (inactive).

With `CCCCCCNC(=O)O[C@]12C[C@@H](C(=O)OC)[C@@H](C(=O)OC)C[C@@]1(O)CN(S(=O)(=O)c1ccc(C)cc1)C2`, the CPE inhibition was -1.36% (inactive). The same measure for `COc1ccccc1Cc1c(-c2ccc(F)cc2)nc2ccc(C)cn12`: -9.92% (inactive); for `O=C(NC(=S)Nc1ccc(Cl)cc1Cl)C1CC1`: 86.2% (active); for `COC(=O)C[C@@H]1C[C@H]2c3cc(NC(=O)CN(C)C)ccc3O[C@H]2[C@H](CO)O1`: 1.76% (inactive). Take `C[C@@H]1CN([C@@H](C)CO)C(=O)Cc2cc(NS(C)(=O)=O)ccc2O[C@H]1CN(C)C(=O)Nc1ccccc1`: the CPE inhibition was 16.2% (inactive). The same measure for `CCCN1C[C@@H](C)[C@@H](OC)CN(C)C(=O)c2cc(NC(=O)c3ccccc3)ccc2OC[C@H]1C`: -10.4% (inactive).

As for `Cc1noc(C)c1S(=O)(=O)Nc1ccc2c(c1)C(=O)N([C@@H](C)CO)C[C@@H](C)[C@H](CN(C)Cc1ccc(-c3ccccc3)cc1)O2`, the CPE inhibition was 35.7% (active).

With `CN(C)C(=O)c1cccc(-c2ccc([C@H]3[C@H](CO)N4C(=O)CN(C(=O)Cc5ccccc5)C[C@@H]34)cc2)c1`, the CPE inhibition was 4.14% (inactive). Turning to `CCCN1[C@H](C(=O)N2CCOCC2)[C@@H](CO)[C@@H]2Cn3c(ccc(/C=C/c4ccccc4)c3=O)[C@@H]21`, the CPE inhibition is 14.1% (inactive). The same measure for `C[C@@H](NC(=O)C[C@@H]1C[C@@H]2c3cc(NC(=O)c4cccnc4)ccc3O[C@@H]2[C@H](CO)O1)c1ccccc1`: -1.39% (inactive); for `OC[C@H]1[C@@H](c2ccc(/C=C/c3ccccc3)cc2)[C@H]2CN(Cc3cccnc3)CCCCN21`: 23.8% (active); for `N#Cc1ccc(-c2ccc(C3[C@H]4CNC[C@@H]3N4S(=O)(=O)c3ccccc3F)cc2)cc1` (some centres not stated): 6.8% (inactive).

As to `COCC#Cc1ccc([C@H]2[C@H](CO)N3CCCCN(Cc4ccncc4)C[C@@H]23)cc1`, the CPE inhibition is 3.44% (inactive).

With `C[C@@H]1CCCCO[C@H](CN(C)C(=O)NC2CCCCC2)[C@H](C)CN([C@@H](C)CO)C(=O)c2cc(NC(=O)C3CCCCC3)ccc2O1`, the CPE inhibition is -2.82% (inactive).

As to `COc1ccc(NC(=O)N(C)C[C@H]2Oc3c(NC(=O)Nc4cccc5ccccc45)cccc3C(=O)N([C@H](C)CO)C[C@@H]2C)cc1`, the CPE inhibition was 15.2% (inactive). As to `O=C(C[C@@H]1CC[C@@H]2[C@H](COC[C@@H](O)CN2S(=O)(=O)c2ccccc2)O1)NCC1CCCCC1`, the CPE inhibition was -12.1% (inactive).

Consider `CN(C)C(=O)c1ccc(-c2ccc([C@H]3[C@@H](CO)N4C(=O)CN(C(=O)CC5CC5)C[C@@H]34)cc2)cc1`, for which the CPE inhibition is -1.06% (inactive). The same measure for `CCc1cccc(NC(=O)O[C@H]2[C@H](OC(=O)Nc3ccccc3-c3ccccc3)[C@H](OC(=O)Nc3ccccc3-c3ccccc3)[C@@H](OC)O[C@@H]2CO)c1`: 1.23% (inactive); for `C=CCn1cc(-c2cccc(C(F)(F)F)c2)cc(C#N)c1=O`: -0.13% (inactive); for `O=C(CN1CCOCC1)N1CCCCN2[C@H](CO)[C@H](c3ccc(-c4ccccc4)cc3)[C@@H]2C1`: 6.44% (inactive). The figure for `C/C=C(\C)C(=O)NCCN1C2=NC[C@H](Cc3ccc(O)cc3)N2C[C@@H]1Cc1ccc(OC)cc1` is 77.3% (active); for `C[C@@H]1CN([C@H](C)CO)C(=O)c2cccc(NC(=O)Nc3ccc(F)cc3)c2O[C@@H]1CN(C)C(=O)Nc1ccc(C(F)(F)F)cc1` it is 2.25% (inactive). The figure for `Cc1noc(C)c1NC(=O)N(C)C[C@@H]1Oc2c(NC(=O)CCCCCC(=O)Nc3ccccc3N)cccc2C(=O)N([C@H](C)CO)C[C@@H]1C` is 57.6% (active); for `COC(=O)[C@]12C[C@H](CC(=O)N3CCN(C(=O)C4CC4)CC3)C(=O)N(Cc3ccc4c(c3)OCO4)C1=C[C@H](C(C)(C)C)O[C@@H]2C` it is 0.269% (inactive); for `C[C@@H]1CN([C@H](C)CO)C(=O)c2cc(NS(=O)(=O)c3cccs3)ccc2O[C@@H](C)CCCCO[C@@H]1CN(C)S(=O)(=O)c1cccs1` it is -4.08% (inactive).

As to `COC(=O)C1=C(C)N(Cc2cccc(C(F)(F)F)c2)C(=NCc2cccc(C(F)(F)F)c2)NC1c1ccccc1C(F)(F)F` (configuration not stated), the CPE inhibition is 19.7% (inactive). The same measure for `CN(Cc1ccccc1F)C[C@H]1[C@@H](c2ccccc2)[C@@H](CO)N1S(C)(=O)=O`: -1.35% (inactive). The same measure for `CCC(=O)Nc1ccc2c(c1)OC[C@H](C)N(CC1CCOCC1)C[C@@H](C)[C@@H](OC)CN(C)C2=O`: -4.88% (inactive); for `CO[C@@H]1CN(C)C(=O)c2ccc(NC(=O)c3ccccn3)cc2OC[C@@H](C)N(C(=O)C2CCCCC2)C[C@H]1C`: -2.92% (inactive); for `COCCNC(=O)[C@H]1[C@H](CO)[C@H]2Cn3c(ccc(-c4ccccc4F)c3=O)[C@H]2N1C(=O)C1CCC1`: -1.96% (inactive).

As to `N[C@@H]1CC[C@H](CCn2cc(C3CC3)nn2)O[C@@H]1CO`, the CPE inhibition is -2.16% (inactive).

On to `CC(C)C#Cc1ccc2c(c1)O[C@@H](CN(C)C(=O)Nc1ccccc1)[C@H](C)CN([C@H](C)CO)S2(=O)=O`, for which the CPE inhibition is -2.16% (inactive). The same measure for `COc1ccccc1NC(=O)N[C@H]1C=C[C@@H](CC(=O)N[C@@H](C)c2ccccc2)O[C@@H]1CO`: 20.2% (active); for `COc1cccc(-c2ccc3c(c2)O[C@H](CN(C)C(=O)c2ccccc2F)[C@@H](C)CN([C@@H](C)CO)S3(=O)=O)c1`: -3.52% (inactive); for `O=C(NCc1cc(F)cc(C(F)(F)F)c1)C1CCC(=O)N(C2CCCC2)C1` (configuration not stated): 0.846% (inactive). The figure for `COc1ccc2c3c(n(C)c2c1)[C@@H](CO)N(CC1CC1)CC31CN(C(=O)Nc2c(C)noc2C)C1` is 7.58% (inactive). As for `Cc1c(C)n2c(SCC(=O)N3CCCC3)nnc2[nH]c1=O`, the CPE inhibition was 13.9% (inactive). The same measure for `COc1cc([C@H](Cc2ccccc2)NC(C)=O)oc(=O)c1`: 23.5% (active). The figure for `CCCNC(=O)C[C@@H]1CC[C@@H]2[C@H](COc3ccc(NC(=O)C4CCOCC4)cc3C(=O)N2C)O1` is 11.7% (inactive).

As for `COc1ccc(CCNC2=CC(=O)CC(C)(C)C2)cc1`, the CPE inhibition is 16.6% (inactive). On to `COCC(=O)N1CC(=O)N2[C@H](C1)[C@@H](c1ccc(C#Cc3cccc(OC)c3)cc1)[C@@H]2CO`, for which the CPE inhibition is -1.66% (inactive). The same measure for `COc1ccc2c3c([nH]c2c1)[C@@H](CO)N(C(=O)c1cccc(F)c1)CC31CN(C(C)=O)C1`: -11.3% (inactive); for `CCCNC(=O)c1cc2c(c(-c3cccc(-c4ccc(C#N)cc4)c3)n1)[C@@H](CCO)N(C(=O)CC)C2`: 4.99% (inactive). The figure for `O=C(Cc1cccnc1)N[C@H]1CC[C@H](CCn2cc(-c3ccccc3F)nn2)O[C@H]1CO` is 20% (active); for `CCC(=O)N(C)C[C@@H]1Oc2ncc(-c3ccccc3OC)cc2C(=O)N([C@@H](C)CO)C[C@@H]1C` it is -0.292% (inactive); for `CCCCN(C(C)=O)c1ccc2c(c1)C1CC2CCN1Cc1ccccc1` (configuration not stated) it is 42.3% (active). The figure for `COCc1cn(CC[C@@H]2CC[C@@H](NC(=O)Nc3ccc(C(F)(F)F)cc3)[C@H](CO)O2)nn1` is 2.57% (inactive). As for `O=C(C1CCN(S(=O)(=O)c2ccc(Br)s2)CC1)N1CCN(C2CCCCC2)CC1`, the CPE inhibition was 66.2% (active). As for `C[C@@H]1CN([C@H](C)CO)C(=O)c2cccc(NC(=O)c3cnccn3)c2O[C@@H]1CN(C)Cc1ccncc1`, the CPE inhibition is 5.84% (inactive).

With `Cc1cccc([C@@H]2[C@@H]3C(=O)N(C)C(=O)[C@@H]3[C@@H]3C(=O)Nc4ccccc4C(=O)N23)c1`, the CPE inhibition was 30.1% (active). The figure for `CCN1[C@@H]2Cn3c(ccc(-c4cccc(OC)c4)c3=O)[C@H]1[C@@H](C(=O)N(C)C)[C@@H]2CO` is -1.41% (inactive); for `COc1ccc(C#Cc2ccc3c(c2)[C@H]2[C@H](CCN2Cc2nccs2)[C@@H](CO)N3)cc1` it is 27.7% (active); for `CO[C@H]1O[C@H](CO)[C@@H](OC(=O)Nc2ccc(C(F)(F)F)cc2)[C@H](OC(=O)Nc2ccc3c(c2)OCO3)[C@H]1OC(=O)Nc1ccc2c(c1)OCO2` it is 3.41% (inactive). The same measure for `CCOC(=O)C1=C(C)N(C[C@@H]2CC[C@@H](Cc3ccc(-c4ccccc4)cc3)O2)C(=O)NC1c1ccc([N+](=O)[O-])cc1` (some centres not stated): 49.3% (active). The same measure for `COc1ccc(-c2ccc([C@@H]3[C@@H](CO)N4CCCCN(C(=O)NC(C)C)C[C@H]34)cc2)cc1`: 63.6% (active); for `Cc1ccccc1C(=O)O`: 0.715% (inactive).
